Rows were chosen to be rich in hits. Some 12% of all compounds tested hit in one or more screens of this group.
SARS PLP yeast = qHTS of Yeast-based Assay for SARS-CoV PLP; 0.19% of 330,000 active; Potency, µM (doses to about 32.9 µM), actives largely listed as activators; S. cerevisiae expressing SARS-CoV PLpro, growth rescue; also: nearly all actives have a fitted effect of over 55% in size
NS1 function inh = qHTS Assay for Inhibitors of Influenza NS1 Protein Function; Potency, µM (series often up to 46.1 µM); 0.4% of 270,000 active; AID 2326, 2010; also: actives are rising curves; nearly all actives have a fitted effect of over 50% in size
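Growth recovery, yeast-based: influenza A NS1 expressed in S. cerevisiae causes slow growth, and suppressors are detected by OD600. The parent strain without NS1 is used as positive control.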
Shiga toxin inh = A qHTS for Small Molecule Inhibitors of Shiga Toxin. Vero cells, Shiga toxin protein synthesis inhibition reporter. inhibition, % at 38.7 µM. 9.2% of 290,000 active; in the data active = inhibition mostly above about 28%, no sharp cut-off; inactive = mostly below about 43%
Cycloheximide cs = Cycloheximide Counterscreen for Small Molecule Inhibitors of Shiga Toxin | cell reporter, cycloheximide protein synthesis inhibition counterscreen | max response, % | 12% of 300,000 active | AID 2314, 2010; in the data active = max response mostly above about 13%, no sharp cut-off; inactive = mostly below about 14%; also: read at 38.3 µM for the half of the compounds with a filed dose
Numbers stand for hits. Unless noted, calls follow the shape of the full dose curve.

Results for Cc1nc(C)c(-c2ccc(SCc3ccccc3F)nn2)s1 ?
SARS PLP yeast: inactive; NS1 function inh: inactive; Shiga toxin inh: 118.7; Cycloheximide cs: 32.5

How did CC1(C)C(C(=O)NN2C(=O)c3ccccc3C2=O)C1(C)C do in these assays?
SARS PLP yeast: inactive; NS1 function inh: inactive; Shiga toxin inh: inactive; Cycloheximide cs: inactive

What do the screens show for `CC(C)Oc1ccc(C(=O)NCc2cccs2)cc1`?
SARS PLP yeast: inactive; NS1 function inh: inactive; Shiga toxin inh: 36.2; Cycloheximide cs: 50.1

What do the screens show for `CC(Cc1ccccc1)C(=O)NCc1nc2ccccc2s1` (configuration not stated)?
SARS PLP yeast: inactive; NS1 function inh: inactive; Shiga toxin inh: 30; Cycloheximide cs: 19

Results for C/C(=N/NC(=O)c1cccs1)c1ccco1 ?
SARS PLP yeast: inactive; NS1 function inh: inactive; Shiga toxin inh: 95; Cycloheximide cs: 56

What do the screens show for `CN(C)S(=O)(=O)c1ccc(C(=O)NCc2nnc(SCC(=O)Nc3ccc(F)cc3)n2-c2ccc(F)cc2)cc1`?
SARS PLP yeast: inactive; NS1 function inh: inactive; Shiga toxin inh: inactive; Cycloheximide cs: inactive

How did O=C(NC1CCN(C(=O)Nc2ccccc2Cl)CC1)c1cccc(F)c1 do in these assays?
SARS PLP yeast: inactive; NS1 function inh: inactive; Shiga toxin inh: inactive; Cycloheximide cs: inactive

How did O=C(O/N=C1\CCS(=O)(=O)c2sccc21)c1c(F)cccc1F do in these assays?
SARS PLP yeast: inactive; NS1 function inh: inactive; Shiga toxin inh: inactive; Cycloheximide cs: 14

What do the screens show for `O=C(CCCN1C(=O)c2cccc3cccc(c23)C1=O)NCc1cccs1`?
SARS PLP yeast: inactive; Shiga toxin inh: inactive; Cycloheximide cs: inactive

What do the screens show for `Cc1nn(-c2ccccc2)c(C)c1-c1cc(C(=O)N/N=C/c2cccnc2)[nH]n1`?
SARS PLP yeast: inactive; NS1 function inh: inactive; Shiga toxin inh: inactive; Cycloheximide cs: inactive

Results for Cc1cc(C(=O)NNS(=O)(=O)c2ccc(C(C)(C)C)cc2)nn1C(C)(C)C ?
SARS PLP yeast: inactive; NS1 function inh: inactive; Shiga toxin inh: inactive; Cycloheximide cs: inactive

What do the screens show for `CCCOc1ccccc1/C=C(\C#N)C(=O)Nc1cccnc1`?
SARS PLP yeast: inactive; NS1 function inh: inactive; Shiga toxin inh: 78.3; Cycloheximide cs: 34.3

Results for COC(=O)C(C)Oc1ccc2c(c1)O/C(=C\c1ccco1)C2=O (configuration not stated) ?
SARS PLP yeast: inactive; NS1 function inh: inactive; Shiga toxin inh: 71; Cycloheximide cs: 37

Results for CCOC(=O)CC(=O)CSc1nnc2c(n1)[nH]c1ccccc12 ?
SARS PLP yeast: inactive; NS1 function inh: inactive; Shiga toxin inh: inactive; Cycloheximide cs: 20

How did Cc1cc(=O)[nH]c(N/N=C/c2c(F)c(F)c(F)c(F)c2F)n1 do in these assays?
SARS PLP yeast: inactive; NS1 function inh: inactive; Shiga toxin inh: inactive; Cycloheximide cs: inactive

How did Cc1cc([N+](=O)[O-])ccc1NCc1ccc2c(c1)OCCO2 do in these assays?
SARS PLP yeast: inactive; NS1 function inh: inactive; Shiga toxin inh: inactive; Cycloheximide cs: inactive

How did Cc1cccc(-n2ncc3c(NCCN4CCOCC4)ncnc32)c1 do in these assays?
SARS PLP yeast: inactive; NS1 function inh: inactive; Shiga toxin inh: inactive; Cycloheximide cs: inactive

What do the screens show for `O=c1[nH]n(-c2ccccc2)c(=O)c(Cl)c1Cl`?
SARS PLP yeast: inactive; NS1 function inh: inactive; Shiga toxin inh: inactive; Cycloheximide cs: inactive

How did Cc1cc(C)n2nc(C(=O)Nc3ccc4c(c3)CCC4)nc2n1 do in these assays?
SARS PLP yeast: inactive; Shiga toxin inh: 104.0; Cycloheximide cs: 34.3

What do the screens show for `Cc1cccc(/C=N/n2c(C)nnc2C)c1`?
SARS PLP yeast: inactive; NS1 function inh: inactive; Shiga toxin inh: inactive; Cycloheximide cs: inactive

Results for COc1ccc(CNC(=O)NC2CCCCC2)cc1 ?
SARS PLP yeast: inactive; NS1 function inh: inactive; Shiga toxin inh: 33; Cycloheximide cs: 26

What do the screens show for `COc1cccc(NC(=O)n2ncc3c(C)cccc32)c1`?
SARS PLP yeast: inactive; NS1 function inh: inactive; Shiga toxin inh: 53.9; Cycloheximide cs: 31.6

What do the screens show for `Clc1c(-c2ccccc2)nc2ccccn12`?
SARS PLP yeast: inactive; NS1 function inh: inactive; Shiga toxin inh: inactive; Cycloheximide cs: 20.6

Results for Cc1cc2c(OCC(O)CN3CCCC3)cccc2[nH]1 (configuration not stated) ?
SARS PLP yeast: inactive; Shiga toxin inh: inactive; Cycloheximide cs: inactive

How did CCNC(=O)c1sc2cc(C)ccc2c1Cl do in these assays?
SARS PLP yeast: inactive; NS1 function inh: inactive; Shiga toxin inh: 39; Cycloheximide cs: 25

How did Cc1cc(N2CC(C)OC(C)C2)n2cc(-c3ccccc3)nc2n1 (configuration not stated) do in these assays?
SARS PLP yeast: inactive; Shiga toxin inh: inactive; Cycloheximide cs: inactive

How did O=C1CCN(Cc2nc(-c3ccc(Cl)cc3)no2)CCN1 do in these assays?
SARS PLP yeast: inactive; NS1 function inh: inactive; Shiga toxin inh: inactive; Cycloheximide cs: inactive

Results for Cc1ccc(N(CC(O)CN2CCCCC2)S(=O)(=O)c2ccc(C)cc2)cc1 (configuration not stated) ?
SARS PLP yeast: inactive; NS1 function inh: inconclusive; Shiga toxin inh: inactive; Cycloheximide cs: inactive

What do the screens show for `CCC1(CC)NC(=O)N(CC(=O)OC(C)C(=O)Nc2ccc(Cl)cn2)C1=O` (configuration not stated)?
SARS PLP yeast: inactive

Results for Cc1ccccc1Nc1nc(N)nc(COC(=O)C2CCCCC2)n1 ?
SARS PLP yeast: inactive; NS1 function inh: inactive; Shiga toxin inh: 69.7; Cycloheximide cs: 70.9

Results for O=C(NC1CCS(=O)(=O)C1)c1cccc(Cl)c1 (configuration not stated) ?
SARS PLP yeast: inactive

How did NS(=O)(=O)c1ccc(NC(=O)/C=C/c2ccccc2[N+](=O)[O-])cc1 do in these assays?
SARS PLP yeast: inactive; Shiga toxin inh: inactive; Cycloheximide cs: inactive

How did C#CCSc1nc(N)c2c(n1)OC(N)=C(C#N)C2c1cccnc1 (configuration not stated) do in these assays?
SARS PLP yeast: inactive; Shiga toxin inh: inactive; Cycloheximide cs: inactive

Results for O=C(CSc1nncc2ccccc12)Nc1cccc(C(=O)O)c1 ?
SARS PLP yeast: inactive; NS1 function inh: inactive; Shiga toxin inh: 98.6; Cycloheximide cs: 40.3

How did O=C(NC(=S)Nc1ccc2[nH]c(=O)[nH]c2c1)c1ccccc1[N+](=O)[O-] do in these assays?
SARS PLP yeast: inactive; NS1 function inh: inactive; Shiga toxin inh: 48; Cycloheximide cs: 46

How did O=C(O)C(=O)/C(=C\c1ccsc1)c1ccc2ccccc2n1 do in these assays?
SARS PLP yeast: inactive; NS1 function inh: inactive; Shiga toxin inh: 87; Cycloheximide cs: 27

What do the screens show for `O=C(Nc1ccc2c(c1)OCCO2)N1CCN(c2ccc(F)cc2)CC1`?
SARS PLP yeast: inactive; NS1 function inh: inactive; Shiga toxin inh: 35; Cycloheximide cs: 38

How did O=C(N/N=C1\CCc2ccccc21)c1ccccc1Cl do in these assays?
SARS PLP yeast: inactive; NS1 function inh: inactive; Shiga toxin inh: 96; Cycloheximide cs: 53

What do the screens show for `COc1cc2ccccc2cc1C(=O)Nc1ccc(N2CCN(C)CC2)cc1`?
SARS PLP yeast: inactive; NS1 function inh: inactive; Shiga toxin inh: inactive; Cycloheximide cs: 43

What do the screens show for `CCC(=NCc1ccc(Cl)c(Cl)c1)c1nc(-c2ccco2)oc1O`?
SARS PLP yeast: inactive; NS1 function inh: inactive; Shiga toxin inh: 48.2; Cycloheximide cs: inactive

How did CN(CC(=O)Nc1ccc(F)cc1)CC(=O)N1CCCC1 do in these assays?
SARS PLP yeast: inactive

Compound activity: PubChem, National Center for Advancing Translational Sciences (NCATS)
